In PubChem BioAssay (Tox21):
Records with an inconclusive call do not appear. A call without a number means that no potency is given here. Where a structure was tested more than once in an assay, its records may differ in their call. Activity calls are given as the source filed them. Unless noted, calls follow the shape of the dose curve; as a rule, active = well fitted curve in the direction sought with a large enough effect in the repeat runs; inconclusive = weak or mixed curves; inactive = no such curve, though single readings can be large; an effect the other way counts as inactive or inconclusive.

Tests used:
[1] = biological target: Luciferin 4-monooxygenase (Photinus pyralis) (UniProt P08659); assay: qHTS assay to identify small molecule inhibitors of firefly luciferase (AID 1224835); also: nearly all actives have a fitted effect of over 25% in size; also: potency is read from the fitted curve at half-maximal effect
Luciferin 4-monooxygenase (Photinus pyralis), sequence (P08659 whole entry, looked up): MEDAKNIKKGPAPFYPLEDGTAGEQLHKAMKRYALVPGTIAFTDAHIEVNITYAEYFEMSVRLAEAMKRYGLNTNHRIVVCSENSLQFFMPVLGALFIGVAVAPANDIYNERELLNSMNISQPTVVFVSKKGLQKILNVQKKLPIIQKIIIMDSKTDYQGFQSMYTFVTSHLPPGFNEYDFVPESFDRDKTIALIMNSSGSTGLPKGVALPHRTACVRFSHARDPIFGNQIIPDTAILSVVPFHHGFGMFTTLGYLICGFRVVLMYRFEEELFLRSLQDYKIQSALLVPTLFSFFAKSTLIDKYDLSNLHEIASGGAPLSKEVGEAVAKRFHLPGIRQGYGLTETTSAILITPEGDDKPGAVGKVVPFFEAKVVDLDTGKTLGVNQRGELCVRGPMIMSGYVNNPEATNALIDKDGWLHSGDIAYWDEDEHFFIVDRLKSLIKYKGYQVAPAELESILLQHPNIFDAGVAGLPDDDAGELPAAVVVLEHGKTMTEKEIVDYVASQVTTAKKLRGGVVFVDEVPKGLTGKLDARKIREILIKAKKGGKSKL
Outline: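 Quantitative HTS format; KM concentrations of both substrates. Purified P. pyralis FLuc activity quantified from luminescence images.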

[2] = qHTS assay to identify small molecule agonists of the constitutive androstane receptor (CAR) signaling pathway - cell viability counter screen (AID 1224836); also: nearly all actives have a fitted effect of over 45% in size; also: potency is read from the fitted curve at half-maximal effect
Outline: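 Cells were seeded and incubated 4 hrs. Compounds were added across 15 concentrations together with PK11195 at 0.75 uM final. Plates were incubated 23 hrs at 37 C. CellTiter-Fluor was added and fluorescence measured.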

[3] = qHTS assay to identify small molecule antagonists of the constitutive androstane receptor (CAR) signaling pathway - cell viability counter screen (AID 1224837); also: nearly all actives have a fitted effect of over 45% in size; also: potency is read from the fitted curve at half-maximal effect
Outline: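 HepG2 cells stably expressing hCAR and a CYP2B6-2.2kb reporter were plated and pre-incubated 4 hr at 37 C/5% CO2, then given compounds at 15 concentrations plus 50 nM CITCO (final). After 23 hr, viability was read by CellTiter-Fluor fluorescence.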

[4] = qHTS assay to identify small molecule antagonists of the estrogen related receptor signaling pathway with the pleiotropic PPARgamma coactivator (PGC) from Tox21 10K library - cell viability counter screen (AID 1224840; active = well fitted cell-killing curve with a large enough effect in the repeat runs, not every such curve was filed as active; also: nearly all actives have a fitted effect of over 40% in size)
Outline: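 PGC/ERR cells were seeded at 2,000 cells/well and left 6 hours at 37 C/5% CO2 before pin-tool addition of compounds in DMSO. After 17.5 hours at 37 C, CellTiter-Fluor was added and fluorescence read 30 minutes later.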

[5] = qHTS assay to identify small molecule antagonists of the estrogen related receptor signaling pathway with the pleiotropic PPARgamma coactivator (PGC) from Tox21 10K library (AID 1224841; call rule not given here; also: actives are mostly falling curves and most rising ones were filed inactive; nearly all actives have a fitted effect of over 50% in size)
Outline: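 PGC/ERR reporter cells were seeded at 2,000 cells/well and held 6 hours at 37 C/5% CO2 before pin-tool addition of compounds in DMSO. After 18 hours at 37 C, One-Glo was added and luminescence read after 30 minutes at room temperature.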

[6] = qHTS assay to identify small molecule agonists of the estrogen related receptor signaling pathway with the pleiotropic PPARgamma coactivator (PGC) from Tox21 10K library (AID 1224842); also: nearly all actives have a fitted effect of over 15% in size
Outline: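 PGC/ERR reporter cells (NTP line) were seeded 2,000 per well, rested 6 h at 37 C/5% CO2, then pin-dosed with compounds in DMSO for 18 h at 37 C; luciferase read by One-Glo luminescence after 30 min at room temperature.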

[7] = biological target: Thyrotropin receptor (Homo sapiens) (UniProt P16473); assay: qHTS assay to identify small molecule agonists of the thyroid stimulating hormone receptor (TSHR) signaling pathway (AID 1224843; calls by dose curve; also: nearly all actives have a fitted effect of over 45% in size)
Thyrotropin receptor (Homo sapiens), sequence (P16473 whole entry, looked up): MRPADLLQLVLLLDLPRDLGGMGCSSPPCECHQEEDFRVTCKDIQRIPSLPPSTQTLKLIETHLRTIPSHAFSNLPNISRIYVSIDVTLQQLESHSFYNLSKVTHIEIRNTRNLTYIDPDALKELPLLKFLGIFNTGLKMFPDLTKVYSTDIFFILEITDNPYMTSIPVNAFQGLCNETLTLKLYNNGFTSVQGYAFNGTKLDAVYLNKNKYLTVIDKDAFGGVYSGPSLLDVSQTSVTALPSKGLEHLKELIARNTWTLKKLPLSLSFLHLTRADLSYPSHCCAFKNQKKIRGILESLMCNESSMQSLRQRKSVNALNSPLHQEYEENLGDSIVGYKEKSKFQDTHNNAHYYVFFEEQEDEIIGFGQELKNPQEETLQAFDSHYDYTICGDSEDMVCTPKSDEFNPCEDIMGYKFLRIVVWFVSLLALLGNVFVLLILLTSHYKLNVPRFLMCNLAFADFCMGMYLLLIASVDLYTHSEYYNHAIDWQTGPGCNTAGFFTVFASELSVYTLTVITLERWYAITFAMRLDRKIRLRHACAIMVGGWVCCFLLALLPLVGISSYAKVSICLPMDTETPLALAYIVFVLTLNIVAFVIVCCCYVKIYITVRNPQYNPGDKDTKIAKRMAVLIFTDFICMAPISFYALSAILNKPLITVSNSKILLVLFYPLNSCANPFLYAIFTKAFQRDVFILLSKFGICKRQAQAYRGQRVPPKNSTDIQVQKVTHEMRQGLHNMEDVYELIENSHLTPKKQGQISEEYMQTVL
Outline: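 TSHR-expressing HEK293 cells (800 per well) were exposed to compounds for 30 min at room temperature. cAMP was then detected by HTRF competition with cAMP-d2 and anti-cAMP cryptate, read after 1 h at room temperature. Fifteen concentrations, triplicate.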

[8] = qHTS assay to identify small molecule agonists of the hypoxia (HIF-1) signaling pathway - cell viability counter screen (AID 1224844; calls by dose curve; also: nearly all actives have a fitted effect of over 50% in size; also: potency is read from the fitted curve at half-maximal effect)
Outline: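 HRE-bla ME-180 cells in medium with 0.5% dialyzed FBS were preincubated 5 hrs at 37C, exposed to compounds for 17 hrs, then viability was read as CellTiter-Glo luminescence after 30 min at room temperature, in the reporter wells.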

[9] = qHTS assay to identify small molecule agonists of H2AX (AID 1224845; active = well fitted activation curve with a large enough effect in the signal ratio in the repeat runs, not every such curve was filed as active; the % refers to the signal ratio)
Outline: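 Wild-type CHO-K1 cells plated overnight, then exposed 3 hr at 37C to compounds at 15 concentrations (0.76% DMSO). Lysed, then HTRF anti-pH2AX(S139)-cryptate/anti-H2AX-d2 detection after 24 hr at room temperature; emissions 665 and 620 nm.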

[10] = qHTS assay to identify small molecule agonists of the hypoxia (HIF-1) signaling pathway (AID 1224846; active = well fitted activation curve with a large enough effect in the signal ratio in the repeat runs, not every such curve was filed as active; the % refers to the signal ratio)
Outline: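 HRE-bla ME-180 cells (beta-lactamase reporter under hypoxia response element) were plated at 2,000 cells/well in medium with 0.5% dialyzed FBS, rested 5 hrs, then given compounds in DMSO for 17 hrs at 37C, 5% CO2. Reporter induction was read with CCF4-AM FRET substrate.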

[11] = qHTS assay to identify small molecule agonists of H2AX - cell viability counter screen (AID 1224847; calls by dose curve; also: nearly all actives have a fitted effect of over 30% in size; also: potency is read from the fitted curve at half-maximal effect)
Outline: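 Cytotoxicity counter screen in wild-type CHO-K1 cells: a 3 hr compound treatment at 37C across 15 concentrations, followed by CellTiter-Glo luminescence to gauge viable cells.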

[12] = qHTS assay to identify small molecule antagonists of the estrogen related receptor (ERR) signaling pathway from Tox21 library (AID 1224848); also: nearly all actives have a fitted effect of over 50% in size
Outline: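 Cells: ERR line, 2,000/well; 6 h preincubation 37 C/5% CO2. Cpd in DMSO via pin tool; 18 h, 37 C. ONE-Glo, 30 min RT, luminescence.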

[13] = qHTS assay to identify small molecule agonists of the estrogen related receptor (ERR) signaling pathway from Tox21 library (AID 1224849; calls by dose curve; also: nearly all actives have a fitted effect of over 15% in size); conditions: ERR reporter cell line, ONE-Glo luciferase, 18 h; at 92.4 µM (top of the series) unless noted
Outline: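 ERR reporter cell line (NTP) seeded, rested 6 h at 37 C/5% CO2, then pinned with Tox21 compounds in DMSO. After 18 h at 37 C, ONE-Glo luciferase luminescence was read following 30 min at room temperature.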

[14] = qHTS RealTime-Glo MT Cell Viability Assay in HepG2 cells - 24 hour (AID 1224867); also: nearly all actives have a fitted effect of over 50% in size; also: potency is read from the fitted curve at half-maximal effect
Outline: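 Cell number in HepG2 cultures estimated from NanoLuc luminescence generated by metabolic reduction of a prosubstrate by living cells. The homogeneous, nonlytic format allowed repeated reads at 0, 8, 16, 24, 32 and 40 h of compound exposure.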

[15] = A CellTox Green Cytotoxicity Assay to monitor cytotoxicity in HEK293 cells - 0 hour (AID 1224869); also: nearly all actives have a fitted effect of over 50% in size
Outline: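 HEK293 cells premixed with CellTox Green dye were seeded at 600 cells/well and left 5 h at 37 C/5% CO2 before pin transfer of 23 nL compound in DMSO. Fluorescence from dye bound to dead-cell DNA was read during 40 h treatment.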

[16] = qHTS RealTime-Glo MT Cell Viability Assay in HepG2 cells - 40 hour (AID 1224870); also: nearly all actives have a fitted effect of over 50% in size; also: potency is read from the fitted curve at half-maximal effect
Outline: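 HepG2 cells mixed with RealTime-Glo MT reagents (NanoLuc plus cell-permeant prosubstrate) were seeded at 600 cells/well, incubated 5 h at 37 C/5% CO2, then pinned with compounds in DMSO; nonlytic luminescence tracked viability during 40 h treatment.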

[17] = biological target: Nuclear receptor subfamily 1 group I member 3 (Homo sapiens) (UniProt Q14994); assay: qHTS assay to identify small molecule antagonists of the constitutive androstane receptor (CAR) signaling pathway (AID 1224838); also: nearly all actives have a fitted effect of over 40% in size; also: potency is read from the fitted curve at half-maximal effect
Nuclear receptor subfamily 1 group I member 3 (Homo sapiens), sequence (Q14994 whole entry, looked up): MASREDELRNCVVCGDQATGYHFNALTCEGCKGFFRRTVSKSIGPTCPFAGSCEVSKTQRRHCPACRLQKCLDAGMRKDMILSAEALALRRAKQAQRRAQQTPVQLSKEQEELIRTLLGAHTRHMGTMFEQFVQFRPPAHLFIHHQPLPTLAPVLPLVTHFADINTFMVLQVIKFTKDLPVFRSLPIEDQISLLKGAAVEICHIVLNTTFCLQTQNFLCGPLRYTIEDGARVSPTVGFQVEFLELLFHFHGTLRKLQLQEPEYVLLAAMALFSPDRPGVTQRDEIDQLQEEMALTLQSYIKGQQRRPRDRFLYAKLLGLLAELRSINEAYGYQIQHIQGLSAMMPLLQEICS
Outline: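 HepG2 cells stably co-transfected with hCAR and a CYP2B6-2.2kb luciferase reporter were seeded 4 h before compound addition at 15 concentrations. Cells were stimulated with 50 nM CITCO (final) for 24 h at 37 C; luciferase luminescence was then read.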

[18] = biological target: Nuclear receptor subfamily 1 group I member 3 (Homo sapiens) (UniProt Q14994); assay: qHTS assay to identify small molecule agonists of the constitutive androstane receptor (CAR) signaling pathway (AID 1224839); also: nearly all actives have a fitted effect of over 15% in size; also: potency is read from the fitted curve at half-maximal effect;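 as to activation: HepG2 cells stably carrying human CAR and a CYP2B6 luciferase reporter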
Outline: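 Cells were plated and incubated 4 hrs, then dosed with compounds at 15 concentrations. PK11195 was added to 0.75 uM final. After 24 hrs at 37 C, luciferase luminescence was measured.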

[19] = qHTS RealTime-Glo MT Cell Viability Assay in HEK293 cells - 32 hour (AID 1224868); also: nearly all actives have a fitted effect of over 50% in size; also: potency is read from the fitted curve at half-maximal effect
Outline: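 Homogeneous bioluminescent viability format in HEK293 cells (600 cells/well). Following 5 h at 37 C/5% CO2, 23 nL compound was pintooled; the signal was measured repeatedly during 40 h incubation.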

Compound	Potency [1]	Potency [2]	Potency [3]	Potency [4]	Potency [5]	Potency [6]	Potency [7]	Potency [8]	Potency [9]	outcome [10]	Potency [11]	Potency [12]	activity change, positive = activation [13]	Potency [14]	Potency [15]	Potency [16]	Potency [17]	Potency [18]	Potency [19]
CC(=O)NNC(C)=O	inactive	inactive	inactive	inactive	inactive	inactive	inactive	inactive	inactive	inactive	inactive	inactive	2.66% (inactive)	inactive	inactive	inactive	–	–	–
Cc1ccc2c(c1[N+](=O)[O-])C(=O)c1ccccc1C2=O	inactive	6.73 µM (active)	–	inactive	inactive	–	inactive	inactive	inactive	inactive	inactive	inactive	–	–	inactive	inactive	0.673 µM (active)	inactive	0.958 µM (active)
Nc1cccc2c(N)cccc12	39.9 µM (active)	24.3 µM (active)	24.3 µM (active)	–	–	–	–	–	–	inactive	–	–	–	–	inactive	–	inactive	24.3 µM (active)	–
CNS(=O)(=O)c1cc(C(=O)N2CCC(CCN3C4CCC3CC(n3c(C)nc5ccccc53)C4)(c3cccc(F)c3)CC2)c(Cl)cc1F (stereo not drawn)	inactive	–	inactive	–	–	–	inactive	–	inactive	–	inactive	–	–	–	inactive	–	–	–	5.49 µM (active)
CCc1ccc(C)cc1	inactive	inactive	inactive	inactive	–	–	–	inactive	inactive	inactive	inactive	–	–	inactive	inactive	inactive	inactive	inactive	inactive
CN(C)CC/C=C1\c2ccccc2Sc2ccc(Cl)cc21	inactive	–	–	–	inactive	–	inactive	–	–	–	49.2 µM (active)	–	-17.7% [at 42.5 µM] (inactive)	23.9 µM (active)	–	–	–	inactive	23.9 µM (active)
COc1ccc2nc(S(=O)Cc3ncc(C)c(OC)c3C)[nH]c2c1 (stereo not drawn)	31.3 µM (active) and inactive	inactive	inactive	inactive	–	–	inactive	inactive	inactive	inactive	inactive	–	–	inactive	–	–	–	60.4 µM (active) and inactive	–
C[C@@H]1C[C@H]2[C@@H]3CCC4=CC(=O)C=C[C@]4(C)[C@@]3(F)[C@@H](O)C[C@]2(C)[C@@]1(O)C(=O)COP(=O)(O)O	inactive	inactive	inactive	inactive	–	–	inactive	inactive	inactive	inactive	–	–	–	–	inactive	–	–	–	inactive
CC(O)Cn1cnc2c1c(=O)n(C)c(=O)n2C (stereo not drawn)	inactive	inactive	inactive	inactive	inactive	inactive	–	inactive	inactive	–	inactive	inactive	0.481% [at 42.5 µM] (inactive)	inactive	inactive	inactive	inactive	–	inactive
O=[N+]([O-])C1(Br)COCOC1	25.2 µM (active)	–	inactive	–	inactive	inactive	–	38.9 µM (active)	–	–	113 µM (active)	–	-12.2% (inactive)	54.9 µM (active)	inactive	49 µM (active)	–	inactive	34.7 µM (active)
O=P(O)(O)Oc1ccccc1	inactive	inactive	inactive	inactive	–	–	inactive	–	inactive	inactive	inactive	–	–	inactive	inactive	inactive	–	–	inactive
